# In PubChem BioAssay (NCI):
# About 83,000 compounds went through this panel and 20% of them were active in at least one assay; those are over-represented in the sample as a whole.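 Negative percent growth values reflect cell death: -40 means 40% of the cells present at the start died, and -100 means all died.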 A number with no mark means an inactive call. The source made the active and inactive calls. How the source made its calls: active means growth percent below 10; inactive means the rest.
# System: NCI-H460 lung
# Assay: NCI-60 one-dose screen, 48 h (100 = growth as untreated, 0 = no growth, -100 = all killed)
# Settings: 10 µM
row,Compound,growth
1,COc1cc(-c2cc(/C=C3\C(=O)Nc4cc(Cl)ccc43)[nH]n2)cc(OC)c1OC,34.7%
2,CCCCCCc1cc(N=Nc2ccc(S(=O)(=O)Nc3cc(C)nc(C)n3)cc2)c(O)cc1O,110%
3,N#CC1=C(Nc2ccccc2Cl)SC(c2ccccc2O)NC1=O (centres undefined),121%
4,COc1cc(-c2nc(Nc3nc4ccccc4s3)[nH]c(=O)c2C#N)cc(OC)c1O,105%
5,CCCCCCCCCCCCCCCCCCOCC(COCCOCC[N+]1(CCCCCC(=O)[O-])CCCC1)Oc1ncccn1 (centres undefined),23.7%
6,COc1ccc(C2=NN(C(=O)c3ccc(S(C)(=O)=O)cc3)C(c3ccc(OC)c(OC)c3)C2)c(OC)c1 (centres undefined),107%
7,COc1ccccc1CNCCCN1C(=O)c2ccc3c4c(ccc(c24)C1=O)C(=O)N(CCCN)C3=O,-50.8% (active)
8,Nc1nc(N)c(NC(=O)CNc2ccc(C(=O)O)cc2)c(N)n1,110%
9,c1ccc(CP(Cc2ccccc2)c2ccccc2)cc1,112%
10,COC(=O)C1(C)Cc2cc(OC(C)=O)c(OC(C)=O)cc2N1 (centres undefined),107%
11,CC(=O)OCc1cc(-c2nc3ccccc3[nH]c2=O)nn1-c1ccc(Cl)cc1,104%
12,CC(=O)c1nc2ccccc2n1CCN1CCN(C)CC1,13.1%
13,COc1ccc(-c2nn(-c3cccc(NC(=O)Nc4ccc(Cl)c(C(F)(F)F)c4)c3)cc2-c2ccncc2)cc1Cl,1.08% (active)
14,COc1cc(C(=O)/C=C/c2cc(-c3cc(OC)c(OC)c(OC)c3)n[nH]2)cc(OC)c1OC,29.7%
15,Cc1cccc(NC2=C(C#N)C(=O)NC3(CCCC3)S2)c1,107%
16,O=C1/C(=C\c2ccc(F)cc2)CN(C(=O)c2ccccc2)C/C1=C\c1ccc(F)cc1,58%
17,COc1cc(-c2cc(/C=C3\C(=O)Nc4ccccc43)[nH]n2)cc(OC)c1OC,74.7%
18,COc1cc(/C=C\c2cc(OC)c(OC)c(OC)c2)cc(NS(=O)(=O)c2ccc(Cl)cc2)c1OC,13.8%
19,S=C1SCC(c2ccccc2)S1 (centres undefined),114%
20,CCN(CC)Cc1cc(Nc2ccnc3cc(Cl)ccc23)ccc1OC,90.1%

row,Compound,growth
1,COC(=O)C(C(C[N+](=O)[O-])c1ccccc1)=P(c1ccccc1)(c1ccccc1)c1ccccc1 (centres undefined),101%
2,O=S(=O)(NCCCNc1nccc(-c2c(-c3ccc(F)cc3)nc3sccn23)n1)c1ccc2ccccc2c1,22.7%
3,CC(=O)N1N=C(c2ccc(Cl)cc2)CC1c1sc(Cl)nc1Cl (centres undefined),107%
4,O=c1[nH]c2ccc(Cl)cc2c2ccccc12,42.7%
5,COc1ccc(NC2=NC(C)(CO)CS2)cc1 (centres undefined),100%
6,N#Cc1ncc(Br)c(NC2CCCCCC2)n1,116%
7,O=C(Nc1cccc(-n2cc(-c3ccncc3)c(-c3cc(O)cc(Cl)c3)n2)c1)Nc1ccc(Cl)c(C(F)(F)F)c1,3.75% (active)
8,Nc1ncn(C2OC(CO)C(O)C2O)c(=O)n1 (centres undefined),-1.43% (active)
9,O=C(Nc1nc(-c2ccccc2Cl)cs1)c1cc(-c2ccc(Cl)cc2)nc2ccc(Cl)cc12,96.3%
10,Nc1c(C(=O)Nc2cccc(F)c2)sc2nc3c(cc12)C(=O)CCC3,11.5%
11,COc1ccc(-c2cc(/C=C3\C(=O)Nc4ccc(Cl)cc43)[nH]n2)cc1OC,79.9%
12,O=C1CC[C@@H]2CCCC[C@@H]2C1,112%
13,COc1ccc2c(c1)O/C(=C\c1ccc([N+](=O)[O-])s1)C2=O,2.82% (active)
14,Nc1nc(N)c2c(ccc3nccc32)[nH]1,20%
15,Nc1cc2c(cc1Cl)-c1ccc([N+](=O)[O-])cc1/C2=N\O,48.8%
16,COc1cc(-c2cc(/C=C/C(=O)c3ccc4c(c3)OCO4)[nH]n2)cc(OC)c1OC,68.6%
17,COc1ccc(Cl)cc1C(=O)Nc1nc2ccc(Cl)cc2s1,93.7%
18,Cc1cc2c(C)c3cc(C)c(N)cc3nc2cc1N,-20.5% (active)
19,O=c1oc2cc(OS(=O)(=O)c3ccccc3)ccc2c2c1CCCCC2,28.4%
